Results reported in PubChem BioAssay AID1159580 (chemical genetic matrix, 2015).
Several values for one entry are separate records, joined by “and”; a condition that tells them apart may be missing. Equal entries are not always repeated. Screen size: about 5,500 compounds; about 2,000 (36%) were called active. Roughly 18% stayed inconclusive and do not appear here. No stated cut-off is given here; in the data, active means normalized growth mostly below about 0.91 (no sharp cut-off); inconclusive means no clear call, values can overlap the other calls; inactive means mostly above about 0.92. This is one part of the list.

Assay: chemical genetic growth profiling, strain panel (AID 1159580);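 further: tested at 20 µM; growth read once vehicle control cultures reached saturation at 30 °C; 1 = growth at the plate median or of vehicle wells; lower values mean less growth of the strain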
Settings: growth OD

Measured: normalized growth

CCCCC1C(=O)N(c2ccccc2)N(c2ccccc2)C1=O
inactive: S. cerevisiae deletion strains, locus YJR075W, strain HOC1, active compounds read low 1 | S. cerevisiae deletion strains, locus YKL009W, strain mrt4, active compounds read low 0.98 | S. cerevisiae deletion strains, locus YKL068W, active compounds read low 0.963 | S. cerevisiae deletion strains, locus YKL085W, strain MDH1 (second series), active compounds read low 0.959 | S. cerevisiae deletion strains, locus YKL085W, strain MDH1, active compounds read low 0.959 | S. cerevisiae deletion strains, locus YKL160W, strain elf1, active compounds read low 1.01 | S. cerevisiae deletion strains, locus YKL190W, strain CNB1, active compounds read low 0.972 | S. cerevisiae deletion strains, locus YKR001C, strain vps1, active compounds read low 0.994 | S. cerevisiae deletion strains, locus YKR026C, strain gcn3, active compounds read low 0.988 | S. cerevisiae deletion strains, locus YKR091W, strain srl3, active compounds read low 0.986 | S. cerevisiae deletion strains, locus YLL001W, strain dnm1, active compounds read low 0.992 | S. cerevisiae deletion strains, locus YLL026W, active compounds read low 0.99 | S. cerevisiae deletion strains, locus YLL041C, strain sdh2, active compounds read low 0.985 | S. cerevisiae deletion strains, locus YLR027C, strain aat2, active compounds read low 0.987 | S. cerevisiae deletion strains, locus YLR039C, strain RIC1, active compounds read low 0.895 | S. cerevisiae deletion strains, locus YLR058C, strain SHM2, active compounds read low 0.987 | S. cerevisiae deletion strains, locus YLR102C, strain apc9, active compounds read low 0.983 | S. cerevisiae deletion strains, locus YLR113W, strain HOG1, active compounds read low 0.899 | S. cerevisiae deletion strains, locus YLR221C, strain rsa3, active compounds read low 1.02 | S. cerevisiae deletion strains, locus YLR258W, strain gsy2, active compounds read low 0.993 | S. cerevisiae deletion strains, locus YLR262C, strain YPT6 (second series), active compounds read low 0.93 | S. cerevisiae deletion strains, locus YLR262C, strain YPT6, active compounds read low 0.893 | S. cerevisiae deletion strains, locus YLR268W, strain sec22, active compounds read low 1.06 | S. cerevisiae deletion strains, locus YLR320W, strain mms22, active compounds read low 1.02 | S. cerevisiae deletion strains, locus YLR330W, strain CHS5, active compounds read low 0.984 | S. cerevisiae deletion strains, locus YLR342W, strain FKS1 (second series), active compounds read low 0.994 | S. cerevisiae deletion strains, locus YLR342W, strain FKS1, active compounds read low 0.978 | S. cerevisiae deletion strains, locus YLR357W, strain rsc2, active compounds read low 1.04 | S. cerevisiae deletion strains, locus YLR370C, strain arc18, active compounds read low 0.973 | S. cerevisiae deletion strains, locus YLR371W, strain rom2, active compounds read low 1 | S. cerevisiae deletion strains, locus YLR384C, strain iki3, active compounds read low 0.996 | S. cerevisiae deletion strains, locus YLR418C, strain cdc73, active compounds read low 0.995 | S. cerevisiae deletion strains, locus YML016C, strain PPZ1, active compounds read low 0.98 | S. cerevisiae deletion strains, locus YML032C, strain rad52, active compounds read low 1.02 | S. cerevisiae deletion strains, locus YML120C, strain ndi1, active compounds read low 0.999 | S. cerevisiae deletion strains, locus YML124C, strain tub3, active compounds read low 0.982 | S. cerevisiae deletion strains, locus YMR058W, strain fet3, active compounds read low 0.993 | S. cerevisiae deletion strains, locus YMR078C, strain ctf18, active compounds read low 0.988 | S. cerevisiae deletion strains, locus YMR125W, strain sto1, active compounds read low 0.989 | S. cerevisiae deletion strains, locus YMR129W, active compounds read low 0.986 | S. cerevisiae deletion strains, locus YMR205C, strain PFK2, active compounds read low 0.989 | S. cerevisiae deletion strains, locus YMR223W, strain ubp8, active compounds read low 0.967 | S. cerevisiae deletion strains, locus YMR231W, strain pep5, active compounds read low 0.996 | S. cerevisiae deletion strains, locus YMR263W, strain SAP30, active compounds read low 0.997 | S. cerevisiae deletion strains, locus YMR307W, strain GAS1, active compounds read low 0.971 | S. cerevisiae deletion strains, locus YNL067W, strain RPL9B, active compounds read low 1.02 | S. cerevisiae deletion strains, locus YNL071W, strain lat1, active compounds read low 0.994 | S. cerevisiae deletion strains, locus YNL128W, strain TEP1, active compounds read low 0.99 | S. cerevisiae deletion strains, locus YNL153C, strain GIM3, active compounds read low 1.04 and 1 | S. cerevisiae deletion strains, locus YNL175C, strain NOP13, active compounds read low 0.971 | S. cerevisiae deletion strains, locus YNL183C, strain NPR1, active compounds read low 0.946 | S. cerevisiae deletion strains, locus YNL197C, strain WHI3, active compounds read low 0.976 | S. cerevisiae deletion strains, locus YNL209W, strain ssb2, active compounds read low 1 | S. cerevisiae deletion strains, locus YNL224C, strain SQS1, active compounds read low 0.972 | S. cerevisiae deletion strains, locus YNL233W, strain BNI4, active compounds read low 1.04 | S. cerevisiae deletion strains, locus YNL248C, strain rpa49, active compounds read low 1.03 | S. cerevisiae deletion strains, locus YNL250W, strain rad50, active compounds read low 0.972 | S. cerevisiae deletion strains, locus YNL271C, strain bni1, active compounds read low 0.979 | S. cerevisiae deletion strains, locus YNL298W, strain CLA4, active compounds read low 0.998 | S. cerevisiae deletion strains, locus YNL307C, strain MCK1, active compounds read low 1.01 | S. cerevisiae deletion strains, locus YNL322C, strain KRE1 (second series), active compounds read low 0.982 | S. cerevisiae deletion strains, locus YNL322C, strain KRE1, active compounds read low 0.973 | S. cerevisiae deletion strains, locus YNR049C, strain mso1, active compounds read low 0.985 | S. cerevisiae deletion strains, locus YNR052C, strain pop2, active compounds read low 0.999 | S. cerevisiae deletion strains, locus YOL006C, strain TOP1, active compounds read low 1.05 | S. cerevisiae deletion strains, locus YOL012C, strain htz1 0.887 | S. cerevisiae deletion strains, locus YOL147C, strain pex11, active compounds read low 0.993 | S. cerevisiae deletion strains, locus YOR001W, strain rrp6, active compounds read low 0.99 | S. cerevisiae deletion strains, locus YOR061W, strain CKA2, active compounds read low 0.977 | S. cerevisiae deletion strains, locus YOR069W, strain VPS5, active compounds read low 0.984 | S. cerevisiae deletion strains, locus YOR070C, strain gyp1, active compounds read low 0.999 | S. cerevisiae deletion strains, locus YOR080W, strain dia2, active compounds read low 0.987 | S. cerevisiae deletion strains, locus YOR083W, strain WHI5 (second series), active compounds read low 0.994 | S. cerevisiae deletion strains, locus YOR083W, strain WHI5, active compounds read low 1.02 | S. cerevisiae deletion strains, locus YOR106W, strain vam3, active compounds read low 1.03 | S. cerevisiae deletion strains, locus YOR136W, strain idh2, active compounds read low 0.982 | S. cerevisiae deletion strains, locus YOR144C, strain elg1, active compounds read low 0.985 | S. cerevisiae deletion strains, locus YOR184W, strain ser1, active compounds read low 1 | S. cerevisiae deletion strains, locus YOR231W, strain MKK1, active compounds read low 0.933 | S. cerevisiae deletion strains, locus YOR265W, strain rbl2, active compounds read low 0.988 | S. cerevisiae deletion strains, locus YOR270C, strain vph1, active compounds read low 1.02 | S. cerevisiae deletion strains, locus YOR290C, strain snf2, active compounds read low 1.02 | S. cerevisiae deletion strains, locus YOR316C, strain cot1, active compounds read low 0.986 | S. cerevisiae deletion strains, locus YPL051W, strain arl3, active compounds read low 0.992 | S. cerevisiae deletion strains, locus YPL055C, strain LGE1, active compounds read low 1 and 0.997 | S. cerevisiae deletion strains, locus YPL078C, strain atp4, active compounds read low 1.02 | S. cerevisiae deletion strains, locus YPL106C, strain sse1, active compounds read low 1.01 | S. cerevisiae deletion strains, locus YPL240C, strain hsp82, active compounds read low 0.994 | S. cerevisiae deletion strains, locus YPL241C, strain CIN2, active compounds read low 0.981 and 1 | S. cerevisiae deletion strains, locus YPL256C, strain CLN2, active compounds read low 0.914 | S. cerevisiae deletion strains, locus YPR119W, strain clb2, active compounds read low 0.977 | S. cerevisiae deletion strains, locus YPR141C, strain kar3, active compounds read low 0.961 | S. cerevisiae deletion strains, locus YPR163C, strain tif3, active compounds read low 1 | S. cerevisiae deletion strains, locus YPR167C, strain met16, active compounds read low 0.993 | S. cerevisiae deletion strains, strain wtn01, active compounds read low 1.02 | S. cerevisiae strains, strain wild type, active compounds read low 0.984
